# Data: PubChem BioAssay AID588397 (National Center for Advancing Translational Sciences (NCATS), 2011)
# “And” between values parts separate entries of the source, which are not always exact repeats. Equal values may be shown once. The whole screen tested about 1,300 compounds, of which about 1,000 (77%) were called active. Inconclusive results (about 7%) are left out. So high a share suggests a set chosen from earlier hits. The list shows a part of the results. Unmarked numbers belong to inactive results. Calls follow the shape of the dose curve; as a rule, active = well fitted inhibition curve with a large enough effect; inconclusive = small, poorly fitted or top-dose-only effect; inactive = no such curve, though single readings can be large or run the other way.
# Assay: qHTS of small molecules that selectively kill Giardia lamblia: Hit Validation.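 Also: viability measured as ATP content by luminescence so killing lowers signal; nearly all actives have a fitted effect of over 65% in size.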
# Conditions: Giardia lamblia trophozoite viability, dose-response; series mostly up to 38.3 µM; activity change, negative = killing: at the top concentration
# Excerpt: Giardia lamblia is a human pathogen afflicting impoverished nations, and the most common cause of outbreaks of diarrhea in the United States. Giardia has been classified by the CDC as a category B bioterrorism organism. The favored anti giardiasis drugs in the US are metronidazole or tinidazole, compounds that have undesirable side effects. Moreover, increasing resistance to drug regimes and recurrence are a concern. It is thus clear that alternative drug treatments are needed.
# In a collaboration between the University of Maryland, College Park and the NIH Chemical Genomics Center, a bioluminescence Giardia viability assay based on the trophozoites' ATP content was developed. This assay is suitable for high throughput screening, and miniaturized the assay for compound screening in 1536-well plates. The goal of the project is to screen the Molecular Libraries Small Molecule Repository (MLSMR) for compounds that selectively kill Giardia trophozoites.
# NIH Chemical Genomics Center [NCGC]
# NIH Molecular Libraries Probe Centers Network [MLPCN]
# Assay Submitter (PI): Osnat Herzberg, University of Maryland, College Park, MD.
# 1. Dispense 2 ul/well media
# 2. Dispense 23 nl/well compounds
# 3. Dispense 4 ul/well Giardia trophozoites at a concentration of 100 cells/well
# 4. Incubate 48 hrs at 37 deg C anaerobically
# 5. Dispense 4 ul/well ATPLite 1-Step Luminescence assay kit
# 6. Incubate 15-30 min at room temperature
# 7. Read luminescence signal on ViewLux plate reader
# % is scaled to controls: 0 for no effect and ±100 for the full control effect; potency is read from the fitted curve at half-maximal effect.
SMILES,Potency,"activity change, negative = killing"
COc1ccc(CCNC(=O)CSc2ccsc2[N+](=O)[O-])cc1OC,0.516 µM (active),–
Cc1ccnc(NC(=O)c2ccc3c(c2)OCO3)c1,2.59 µM (active),–
CC(NC(=O)c1ccc([N+](=O)[O-])o1)C12CC3CC(CC(C3)C1)C2 (stereo unspecified),0.918 µM (active),–
COc1ccccc1CNC(=O)CSc1ccsc1[N+](=O)[O-],1.45 µM (active),–
Cc1cccc(-n2nc([N+](=O)[O-])c(=NC3CCN(Cc4ccccc4)CC3)n2O)c1,0.729 µM (active),–
Cn1nc(N)c2c(-c3ccc(Cl)cc3)c(C#N)c(N)nc21,2.9 µM (active),–
Cc1ccc(NC(=O)CN2C(=O)S/C(=C/c3ccc(O)c([N+](=O)[O-])c3)C2=O)cc1C,1.3 µM (active),–
O=C1CCCN1CCCN=c1c([N+](=O)[O-])nn(-c2ccc(Cl)cc2)n1O,3.65 µM (active),–
COc1ccc(NC(=O)CCCn2nc(C)c3c(C)n(-c4ccccc4)nc3c2=O)cc1OC,–,1.17%
Cc1ccc(CNC(=O)c2cc(S(=O)(=O)N3CCOCC3)cn2C)cc1,–,-15.8%
CS(=O)(=O)N1CCN(c2ccccc2NC(=O)c2ccc([N+](=O)[O-])o2)CC1,1.3 µM (active),–
O=C(N/N=C/c1ccc([N+](=O)[O-])o1)C(O)c1ccccc1 (stereo unspecified),4.1 µM (active),–
COc1cccc(NC2c3ccccc3C(=O)N2Cc2ccco2)c1 (stereo unspecified),–,-6.92%
O=C(N/N=C/c1ccc([N+](=O)[O-])o1)c1ccccc1-n1cccc1,1.16 µM (active),–
Cc1cc(NC(=O)c2ccc(C(C)(C)C)cc2)no1,6.5 µM (active),–
Cc1csc(NC(=O)CSc2nc3[nH]c(=O)cc(O)c3s2)n1,1.03 µM (active),–
O=C(N/N=C/c1ccc([N+](=O)[O-])o1)c1ccc2c(c1)OCO2,0.818 µM (active),–
CCOC(=O)c1c(C)[nH]c(C)c1S(=O)(=O)N1CCN(c2ccc([N+](=O)[O-])cc2)CC1,7.29 µM (active),–
COc1cc2c(cc1OC)CN(Cc1cc(=O)oc3c(C)c(C)ccc13)CC2,–,5.4%
Cn1cc([N+](=O)[O-])c(C(=O)Nc2sc3c(c2C#N)CCC3)n1,2.31 µM (active),–
COCc1ccc(C(=O)N2CCCC(C(=O)c3ccc(Cl)cc3C)C2)o1 (stereo unspecified),–,23.6%
CCCSc1ccc2nc(NC(=O)OC)[nH]c2c1,0.516 µM (active),–
COc1ccc(C(=O)NC2CCN(S(=O)(=O)c3ccc(F)cc3)CC2)cc1,–,18.6%

SMILES,Potency,"activity change, negative = killing"
CC(=O)CSc1ccc(-c2nc3ccccc3[nH]2)cn1,1.45 µM (active),–
CCN(CC)CCCC(C)Nc1cc(/C=C/c2ccccc2Cl)nc2cc(Cl)ccc12 (stereo unspecified),3.26 µM (active),–
O=C(COc1cccnc1[N+](=O)[O-])Nc1cccc(S(=O)(=O)N2CCCCC2)c1,3.65 µM (active),–
O=C(NN(c1ccccc1)c1ccccc1)c1ccc([N+](=O)[O-])o1,1.83 µM (active),–
COc1ccc2nc3cc(Cl)ccc3c(Nc3ccc(O)c(CN4CCN(C)CC4)c3)c2c1,10.3 µM (active),–
O=[N+]([O-])c1cccc(/C=C/c2nc[nH]c2[N+](=O)[O-])c1,2.05 µM (active),–
COc1cccc(-c2cc3nc4c(c(NCC(C)(C)CN(C)C)n3n2)CCCC4)c1,0.579 µM (active),–
O=[N+]([O-])c1nn(-c2ccc3c(c2)OCCO3)n(O)c1=NC1CCN(Cc2ccccc2)CC1,0.46 µM (active),–
NC(=O)c1oc2ccccc2c1NC(=O)c1ccc([N+](=O)[O-])o1,0.65 µM (active),–
CCC1CCCCN1C(=O)c1ccc([N+](=O)[O-])o1 (stereo unspecified),1.83 µM (active),–
CN(C)CCCN=c1cc(-c2ccccc2)oc2ccc(Cl)cc12,0.579 µM (active),–
CCOC(=O)c1c(NC(=O)CS(=O)(=O)c2cn(CC)c3ccccc23)sc2c1CCCCC2,–,1.17%
Cc1cnc([N+](=O)[O-])n1CCOC(=O)NC(=O)c1ccc(F)cc1,1.16 µM (active),–
COc1cccc(CSc2nc3ccncc3[nH]2)c1,1.63 µM (active),–
O=C(NCC(c1ccco1)N1CCCC1)c1ccc(S(=O)(=O)Nc2ccccc2Cl)cc1 (stereo unspecified),–,-15.3%
Cc1ccc(CNC(=O)c2cc(-c3ccccc3C)n(CC3CC(c4cccc([N+](=O)[O-])c4)=NO3)n2)cc1 (stereo unspecified),2.9 µM (active),–
CCC(=O)N1CCN(c2ccccc2NC(=O)c2ccc([N+](=O)[O-])o2)CC1,0.818 µM (active),–
Cc1ncc([N+](=O)[O-])n1CCO,4.1 µM (active) and 4.6 µM (active),–
S=C(NCCc1ccccc1)N/N=C/c1cccs1,23.1 µM (active),–
O=[N+]([O-])c1[nH]cnc1/C=C/c1ccccc1,1.83 µM (active),–
COc1ccc(-n2nc([N+](=O)[O-])c(=NCCc3cccc(C)c3)n2O)cc1,1.3 µM (active),–
O=C(COc1cccnc1[N+](=O)[O-])Nc1ccc2c(c1)OCO2,5.16 µM (active),–
CCN(C(=O)COC(=O)c1cc(S(=O)(=O)N2CCc3ccccc32)ccc1OC)C1CCS(=O)(=O)C1 (stereo unspecified),–,36.6%

SMILES,Potency,"activity change, negative = killing"
CN(C(=O)c1ccc(N2CCCCC2)c([N+](=O)[O-])c1)C1CCS(=O)(=O)C1 (stereo unspecified),4.1 µM (active),–
NC(=O)C1CCN(c2cc(Cl)ccc2[N+](=O)[O-])CC1,8.18 µM (active),–
CC(=O)c1c(C)[nH]c(C(=O)OCC(=O)Nc2cc(Cl)ccc2[N+](=O)[O-])c1C,2.31 µM (active),–
O=C(NC1CCCC(C(F)(F)F)C1)c1ccc([N+](=O)[O-])o1 (stereo unspecified),1.45 µM (active),–
O=C(COC(=O)c1ccccc1)Nc1ncc([N+](=O)[O-])s1,3.65 µM (active),–
COc1ccc(N(Cc2ccccc2)C(=O)OC(C)(C)C)c(C(=O)N(C)OC)c1,–,-1.53%
Cc1ccccc1Cn1nnc2c1C(=O)c1ccccc1C2=O,2.9 µM (active),–
NCCCn1c(C(=O)c2cc(Cl)c(N)c(Cl)c2)c2ccccc2[n+]1[O-],1.3 µM (active),–
CCN(CC)C(=O)Cn1cc([N+](=O)[O-])cc1[N+](=O)[O-],0.46 µM (active),–
Cc1oc2c(c1C(=O)O)C(=O)c1ccccc1C2=O,3.26 µM (active),–
NCCCn1c(C(=O)c2cc(Cl)c(N)c(Cl)c2)c2ccc([N+](=O)[O-])cc2[n+]1[O-],1.63 µM (active),–
CCCc1nc2c(=O)n(C)c(=O)nc-2n(C)n1,0.326 µM (active),–
O=C(c1ccco1)N1CCN(Cc2cc(=O)c(OCc3ccc([N+](=O)[O-])cc3)co2)CC1,0.183 µM (active),–
CCOC(=O)C1=C(C)N=c2s/c(=C/c3cccc([N+](=O)[O-])c3O)c(=O)n2C1c1cc(OC)c(OC)c(OC)c1 (stereo unspecified),2.9 µM (active),–
COC(=O)c1sc(NC(=O)c2ccc(OC)cc2OC)nc1C,0.365 µM (active),–
COc1ccc(OC)c(CCNC(=O)CSc2ccsc2[N+](=O)[O-])c1,0.729 µM (active),–
CCCNC(=O)Cn1c(=O)n(C)c2ccccc21,–,2.52%
CCc1ccc(C(=O)/C=C/c2ccc([N+](=O)[O-])o2)cc1,1.3 µM (active),–
O=C(Nc1ccc(Cc2ccncc2)cc1)c1ccc([N+](=O)[O-])o1,1.16 µM (active),–
COCCNc1cc(NCCOC)c([N+](=O)[O-])cc1[N+](=O)[O-],1.45 µM (active),–
Cn1c([N+](=O)[O-])cnc1N1CCN(c2nncs2)C1=O,0.365 µM (active),–
CC1CCN(c2ccc(NC(=O)c3ccc([N+](=O)[O-])o3)cc2)CC1,1.16 µM (active),–
COc1cccc(/C=C/c2ccc3ccccc3n2)c1OC(C)=O,8.18 µM (active),–

SMILES,Potency,"activity change, negative = killing"
Cc1ccccc1NC(NC(=O)OCCn1c([N+](=O)[O-])cnc1C)C(Cl)(Cl)Cl (stereo unspecified),0.729 µM (active),–
O=[N+]([O-])c1ccc(N2CCN(CCO)CC2)c2ncccc12,1.45 µM (active),–
CC(=O)N1CCc2c(sc(NC(=O)c3ccc([N+](=O)[O-])o3)c2C#N)C1,1.16 µM (active),–
C=CCn1c(C)cc(C(=O)COC(=O)c2n[nH]c(=O)c3ccccc23)c1C,4.6 µM (active),–
Cn1nc(-c2ccc(Cl)cc2)nc2c(=O)n(C)c(=O)nc1-2,0.13 µM (active),–
CC(=O)NC(Cc1cccc(F)c1)C(=O)NC1CCN(c2ncccc2[N+](=O)[O-])CC1 (stereo unspecified),2.31 µM (active),–
O=C(COc1ccccc1)N=C1SC2CS(=O)(=O)CC2N1c1ccccc1F (stereo unspecified),–,-32%
Cc1onc(NC(=O)c2ccc([N+](=O)[O-])o2)c1Br,1.63 µM (active),–
O=[N+]([O-])c1ccc2nc(-c3ccc(OC(F)F)cc3)cn2c1,2.31 µM (active),–
COc1cc(/C=C2\SC(=O)N(Cc3ccc(Cl)cc3)C2=O)cc([N+](=O)[O-])c1O,1.63 µM (active),–
COc1ccc2c3n([n+]([O-])c2c1)CCN=C3c1ccc(Cl)cc1,0.579 µM (active),–
CN(C(=O)OC(C)(C)C)c1ccc(-c2nc3ccccc3s2)cc1,1.83 µM (active),–
O=C(Nc1ccc(-c2cn3ccsc3n2)cc1)C1CC1,3.26 µM (active),–
O=C1S/C(=C\c2ccc(O)c([N+](=O)[O-])c2)C(=O)N1Cc1cccc([N+](=O)[O-])c1,0.818 µM (active),–
CC(=O)c1c(C)n([O-])c2cc(C)ccc2[n+]1=O,0.818 µM (active),–
O=C(c1ccc2c3n(nc2c1)-c1ccccc1CO3)N1CCCCC1,2.31 µM (active),–
O=C(COc1cccnc1[N+](=O)[O-])Nc1ccc(Cl)cc1F,1.83 µM (active),–
CC(C)CC(=O)Nc1ncc([N+](=O)[O-])s1,0.206 µM (active),–
O=c1c(-c2cccc([N+](=O)[O-])c2)[n+]([O-])c2ccccc2n1O,5.16 µM (active),–
Cc1nc2c(nc1C)C(=O)c1ccccc1C2=O,3.26 µM (active),–
COC(=O)Nc1nc2ccc(Sc3ccccc3)cc2[nH]1,0.23 µM (active),–
COc1ccc(-c2cn3cc([N+](=O)[O-])ccc3n2)cc1OC,1.83 µM (active),–
